# A selection: hits, their analogues and other compounds. The true share with any hit is near 21%.
# Pf growth 96h = P. falciparum growth inhibition at 96 hour, primary screen for plastid delayed-death inhibitors | P. falciparum luciferase reporter growth, 96 h | 320,000 tested, 6.9% active | Potency, µM (highest dose often 28.7 µM), for the others: at the top dose activity change, negative = inhibition, hits mostly inhibitors; further: potency means the concentration at half of the fitted maximal effect; on the % scale 0 is the no-effect control and ±100 the full control effect
#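 Erythrocytes infected with luciferase-expressing P. falciparum were dispensed at 2% hematocrit and 0.05% parasitemia (final), then incubated with compounds 96 hours at 37 C in 5% CO2. Luminescence after detection reagent addition reported growth.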
# HCMV antiviral = blocks human cytomegalovirus replication; activity change, negative = inhibition, % at 57.5 µM; HFF cells, HCMV-luciferase reporter, 72 h; stronger effect = lower value; 410,000 tested, 4.5% active; AID 1259415; in the data active means activity change below about -60%; inconclusive means no clear call, values can overlap the other calls; inactive means above about -39%; further: on the % scale 0 is the no-effect control and ±100 the full control effect
#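 After 16 h attachment at 37C, HFF cells received test compound and HCMV-luciferase (1 PFU/cell); reporter luminescence read 72 h later, data normalized against buffer-only and known inhibitor Salinomycin.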
# Pf growth 48h = P. falciparum growth inhibition at 48 hours (one generation) | P. falciparum luciferase growth in erythrocytes, 48 h | Potency, µM (titrated, usually from 28.7 µM), inactives show at the highest dose activity change, negative = inhibition, hits mostly inhibitors | 310,000 tested, 5.9% active; further: potency means the concentration at half of the fitted maximal effect; on the % scale 0 is the no-effect control and ±100 the full control effect
#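 Read-out is firefly luciferase luminescence from an integrated reporter in P. falciparum, so falling signal marks reduced parasite growth. Infected erythrocytes were at 2% hematocrit and 0.1% parasitemia (final) in Albumax-supplemented RPMI 1640.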
# CHX counter = affects cycloheximide protein synthesis inhibition readout, counter-screen; 300,000 tested, 12% active; AID 2314; max response, %; cell reporter, cycloheximide protein synthesis inhibition counterscreen; in the data active means max response mostly above about 13%, no sharp cut-off; inactive means mostly below about 14%; further: read at 38.3 µM for the half of the compounds with a filed dose; 0% is about no effect
# HCV inhibitor = inhibitors of hepatitis C virus infection; Potency, µM (titrated, usually from 41.8 µM), for inactives: at the top dose activity change, negative = inhibition, hits mostly inhibitors; Huh7.5.1 HCVcc-Cre infection, luciferase reporter, 44 h; 340,000 tested, 3.4% active; further: potency means the concentration at half of the fitted maximal effect; on the % scale 0 is the no-effect control and ±100 the full control effect
#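 Antiviral activity was scored by luciferase reporter output from cells infected with HCVcc-Cre (~0.5 moi) in presence of compound, 44 h infection period, cells seeded 1,000/well 4 h prior.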
# Shiga toxin inh = blocks Shiga toxin action in Vero cells | AID 2315 | inhibition, % at 38.7 µM | 290,000 tested, 9.2% active | Vero cells, Shiga toxin protein synthesis inhibition reporter; in the data active means inhibition mostly above about 28%, no sharp cut-off; inactive means mostly below about 43%; further: 0% is about no effect
# Numbers without * were called inactive; i = inactive; ? = inconclusive; nt = no result given; [ ] = remark or other dose. Unless noted, the call rests on the fitted dose curve; in most records, active means well fitted inhibition curve with a large enough effect; inconclusive means small, poorly fitted or top-dose-only effect, or another doubt; inactive means no such curve, though single readings can be large or run the other way.
SMILES,Pf growth 96h,HCMV antiviral,Pf growth 48h,CHX counter,HCV inhibitor,Shiga toxin inh
COc1cc(NC(=O)c2csc(C(O)c3ccc(C(C)(C)C)cc3)n2)cc(OC)c1OC (configuration not stated),nt,20,nt,nt,nt,nt
CCN(c1ccccc1)S(=O)(=O)c1ccc(Cl)c(C(=O)Nc2ccncc2)c1,nt,-13,nt,nt,nt,nt
O=C(Nc1ccc(-c2nnn(CC(=O)N3CCN(C(=O)c4ccco4)CC3)n2)cc1)c1ccc(F)cc1,?,-14,?,-3,10µM*,-7
Cc1ccc(S(=O)(=O)/N=C(/Nc2c(C)cccc2C)c2ccccc2)cc1,nt,-18,nt,nt,2%,nt
O=C(Nc1ccncc1)c1ccccc1-c1ccccc1,-33%[1.15 µM],-16,?,-4,7%,-11
CCC(c1ccccc1)c1nc(-c2cccnc2)no1 (configuration not stated),0%,50,-26%,0,23%,-8
CCOC(=O)C1=C(CNCc2ccc(C)cc2)NC(=O)NC1c1cc(C)ccc1C (configuration not stated),3.3µM*,-7,nt,-2,3%,-9
Cc1cccc(CCNC(=O)C2CCN(S(=O)(=O)N3CCOCC3)CC2)c1,32%,-20,10%,-3,?,-4
Cc1ccc(Cn2c(CNC(=O)CCc3ccccc3)nc3cccnc32)cc1,nt,-34,nt,nt,nt,nt
O=[N+]([O-])c1ccc(/C=N\NS(=O)(=O)c2ccc(F)cc2)o1,-3%,-4,22%,-2,-6%,-3
CCC(C)N=CC1=C(O)CC(c2ccccc2)CC1=O (configuration not stated),?,5,nt,8,10%,30
Cc1cccnc1NC(=O)/C=C/c1ccc2c(c1)OCO2,10µM*,46,239%,50*,34%,85*
COc1cccc(OCc2cc(C(=O)N3CCN(c4ccccc4O)CC3)no2)c1,?,88,8%,50*,?,107*
CC(C)(C)NC(=O)c1csc(C(O)c2ccc(C(C)(C)C)cc2)n1 (configuration not stated),nt,-96*,nt,nt,nt,nt
CC1=NN(C(N)=S)C(=O)C1N=Nc1c(C)cc(C)cc1C (configuration not stated),4.1µM*,19,nt,3,21%,-13
CCN1C(=O)/C(=C2\C=Cc3cc(C)ccc3N2CC)OC1=S,0%,-34,-3%,-2,17%,7
CC(C)(C)c1ccc(C2CC2C(=O)N/N=C\c2ccc[nH]2)cc1 (configuration not stated),13%,-100*,?,12*,0.56µM*,48
O=[N+]([O-])c1ccc(Nc2ccccc2)c2nonc12,-22%,?,10%,-2,-20%,-8
O=C(O)c1nn(CCOc2ccc(Br)cc2)c(=O)c2ccccc12,27%,72,38%,-1,-11%,-2
CN(C)S(=O)(=O)c1ccc(NC(=O)C2COc3ccccc3O2)cc1 (configuration not stated),?,-21,10%,11*,13%,28
O=[N+]([O-])c1cccc(NN=Nc2ccccc2)c1,?,84,116%,29*,?,40*
NC(=O)c1ccc(NC(=O)CNCc2ccccc2Cl)cc1,7%,26,14%,14*,20%,49*
CCOc1ncccc1C(=O)NCCCSc1ccccc1,-14%,-24,-10%,1,-11%,16
CCN(CC(O)Cn1c2ccccc2c2ccccc21)S(=O)(=O)c1ccc(F)cc1 (configuration not stated),13µM*,11,nt,7,?,-17
COc1ccc(NC(=O)c2cccs2)cn1,102%,34,18%,26*,5%,61*
SMILES,Pf growth 96h,HCMV antiviral,Pf growth 48h,CHX counter,HCV inhibitor,Shiga toxin inh
Cn1c(=O)c2c(nc(Sc3nc4ccccc4n3CC(=O)N3CCCCC3)n2C)n(C)c1=O,89%,-63*,?,4,-1%,19
COc1ccc(OC)c(COC(=O)c2cc([N+](=O)[O-])ccc2N2CCOCC2)c1,2.9µM*,-9,4.7µM*,nt,8.9µM*,nt
CCn1nc(C(=O)Nc2ccc3nc(C)sc3c2)c2ccccc2c1=O,8%,-5,8%,19*,-5%,30
CCCc1noc(-c2ccc(-c3ccccc3)cc2)n1,nt,54,96%,66*,7%,146*
COc1cccc(-c2cc(N)nn2C(=O)Nc2ccc(Cl)cc2)c1,12µM*,-5,?,11,-6%,18
CC(C)C[C@H](NC(=O)c1[nH]cnc1C(=O)Nc1ccc(CNC(=O)OC(C)(C)C)cc1)C(=O)OCc1ccccc1,?,-7,12µM*,-1,1%,-4
CCCNC(=O)COc1coc(CN2CCN(c3cccc(Cl)c3)CC2)cc1=O,10µM*,-1,-16%,-4,-6%,-5
COCCn1c(CNC(=O)c2cc([N+](=O)[O-])ccc2Cl)nc2cccnc21,nt,2,nt,nt,nt,nt
O=C1CSC(=S)N1Cc1cccnc1,18%,-98*,-30%,-6,?,-9
Cc1nc([N+](=O)[O-])c(C(=O)OCc2ccc(C#N)cc2)n1C,?,?,14%,6,13%,-1
Cc1ccnc(NC(=O)C2CCN(S(=O)(=O)c3ccc(Cl)c(C(F)(F)F)c3)CC2)c1,128%,-12,-10%,nt,-16%,nt
CC1CCCCC1NC(=O)c1ccc(S(=O)(=O)NNC(=O)c2ccncc2)cc1 (configuration not stated),-11%,19,2.1µM*,-1,3%,-11
Cn1cnc(S(=O)(=O)N2CCC(C(=O)Nc3ccc(Cl)c(C(F)(F)F)c3)CC2)c1,nt,-76*,nt,nt,nt,nt
COc1cc(NC(=O)CCc2c(C)nn(-c3ccc(N4CCCCC4)nn3)c2C)cc(OC)c1OC,nt,-11,nt,nt,nt,nt
Cc1ccc(SCC(=O)NCc2ccccc2)cc1,?,-9,2%,21*,-1%,71*
COc1cc2ncc(C(=O)c3ccc(C)cc3)c(N3CCCCC3)c2cc1OC,nt,-34,nt,nt,nt,nt
C[C@@H]1CN([C@H](C)CO)C(=O)CCCn2nncc2CO[C@@H]1CN(C)C(=O)c1cc(-c2ccccc2)on1,nt,15,nt,nt,nt,nt
COc1ccc(OC)c(NC(=O)c2ccc(-c3csc(C)n3)cc2)c1,1%,0,?,16*,?,nt
O=C(NCc1ccc2c(c1)OCO2)c1ccc2c(c1)N(Cc1ccccc1F)C(=O)c1ccccc1S2=O (configuration not stated),nt,23,nt,nt,nt,nt
O=C(Cc1ccc(S(=O)(=O)N2CCOCC2)s1)NCC(=O)Nc1ccccc1Br,-1%,-13,6%,nt,12%,nt
Cc1ccc(-c2nnn(CC(=O)N3c4ccccc4CCc4ccccc43)n2)cc1,?,?,10µM*,-1,?,8
Cn1c(-c2cccc(Br)c2)cnc1NCc1cccc(F)c1,nt,-21,nt,nt,nt,nt

# Bioassay records deposited in PubChem BioAssay by National Center for Advancing Translational Sciences (NCATS).
